Screens: PubChem, several laboratories
SENP6 block – SENP6 protease inhibitors, primary screen, biochemical, luminescence, uHTS | Sentrin-specific protease 6 (Homo sapiens), Q9GZR1 | Recombinant SENP6 catalytic domain, aminoluciferin luminescence | inhibition, % at 10 µM | 330,000 compounds, 1.8% hits | AID 2599, 2010;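 active = inhibition above about 50% at the single tested dose, limit read from the data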
SENP8 block-1 – SENP8 protease inhibitors, primary screen, biochemical, luminescence. inhibition, % at 10 µM. purified SENP8, Z-RLRGG-aminoluciferin cleavage. 330,000 compounds, 1.2% hits. AID 2540, 2010. Sentrin-specific protease 8 (Homo sapiens), Q96LD8; in the data active = inhibition above about 50%
Target sequence (Q96LD8 whole entry, looked up): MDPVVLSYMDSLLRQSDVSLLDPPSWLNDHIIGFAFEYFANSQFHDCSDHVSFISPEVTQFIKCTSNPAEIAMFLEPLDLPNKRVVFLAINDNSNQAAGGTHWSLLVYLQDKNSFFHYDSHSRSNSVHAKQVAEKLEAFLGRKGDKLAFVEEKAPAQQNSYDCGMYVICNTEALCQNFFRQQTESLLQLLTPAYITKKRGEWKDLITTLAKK
LGR2 antag – inhibitors of bursicon-induced LGR2 CRE-luciferase signal, primary screen, cell-based, HEK293, CRE-luciferase reporter, bursicon stimulation; Drosophila bursicon receptor LGR2 (rickets); bursicon-stimulated, 4 h; inhibition, % at 9.99 µM; 380,000 compounds, 0.35% hits; AID 720647, 2013;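 active = drop in luminescence signal, shown as inhibition above about 50% in the replicate tests, limit read from the data, passing the limit was not always enough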;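 also: agonist challenge used bursicon conditioned medium at about half maximal strength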
SENP7 inh – SENP7 protease inhibitors, primary screen, biochemical, luminescence, uHTS | Sentrin-specific protease 7 (Homo sapiens), Q9BQF6 | recombinant SENP7, Z-RLRGG-aminoluciferin luminescence, 40 min | inhibition, % at 5 µM | 330,000 compounds, 1.5% hits | AID 434973, 2010;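 active = inhibition above about 50% at the single test dose, limit read from the data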
SENP8 block-2 – human SENP8 protease inhibitors, primary screen, biochemical, fluorescence, Nedd8 protein substrate, uHTS | recombinant SENP8 | inhibition, % at 20 µM | 360,000 compounds, 0.64% hits | AID 602440, 2012; in the data active = inhibition mostly above about 40%, no sharp cut-off; inactive = mostly below about 27%
HSP90 refold inh – HSP90 inhibitors, primary screen, cell lysate, luminescence; Rabbit reticulocyte lysate, luciferase refolding luminescence, 3 h; inhibition, % at 5.6 µM; 290,000 compounds, 0.91% hits;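 active = inhibition above the screen-wide mean plus 3 SD, computed separately per campaign, cut at about 16% in these data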;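 also: inhibitors lower the luminescence because luciferase stays unfolded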
HSP90 inh confirm – HSP90 inhibitors, confirmation, cell lysate, luminescence; shares compounds with HSP90 refold inh; rabbit reticulocyte lysate, luciferase refolding luminescence, 3 h; inhibition, % at 5.9 µM; 2,300 compounds, 64% hits; AID 1846, 2009; in the data active = inhibition above about 18%
luciferase ctr – firefly luciferase inhibitors, HSP90 counter-screen, confirmation, artefact control for HSP90 inhibitor project, biochemical, luminescence, triplicate; 2,300 compounds, 48% hits; shares compounds with HSP90 refold inh; AID 1847, 2009; purified native firefly luciferase; inhibition, % at 5.9 µM;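 active = inhibition above the mean inhibition of all tested sample wells plus 3 SD, cut at about 10% in these data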
Target sequence (P08659 whole entry, looked up): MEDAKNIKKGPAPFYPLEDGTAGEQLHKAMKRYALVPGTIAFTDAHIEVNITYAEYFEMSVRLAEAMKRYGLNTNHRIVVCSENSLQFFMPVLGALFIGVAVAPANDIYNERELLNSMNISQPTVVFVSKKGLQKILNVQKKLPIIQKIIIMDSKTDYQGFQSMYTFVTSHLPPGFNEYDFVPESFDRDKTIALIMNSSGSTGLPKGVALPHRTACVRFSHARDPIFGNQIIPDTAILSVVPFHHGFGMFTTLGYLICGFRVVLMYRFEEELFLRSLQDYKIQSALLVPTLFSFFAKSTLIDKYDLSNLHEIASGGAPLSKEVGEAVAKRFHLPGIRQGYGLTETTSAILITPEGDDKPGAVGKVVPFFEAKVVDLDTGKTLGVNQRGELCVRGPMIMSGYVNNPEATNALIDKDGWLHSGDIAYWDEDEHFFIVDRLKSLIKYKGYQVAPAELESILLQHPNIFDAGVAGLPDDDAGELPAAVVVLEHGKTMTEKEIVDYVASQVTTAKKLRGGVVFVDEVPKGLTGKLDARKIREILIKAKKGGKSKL
Large screens that a line does not name were inactive (follow-up assays come after a bar, where shown); ! = not active in a repeat. The list is not random: actives were taken first. Their share in the collection is about 2.3%.

Cc1ccc(C)c(N(Cc2cc3ccc(C)cc3[nH]c2=O)C(=O)c2ccco2)c1	HSP90 refold inh 18 | HSP90 inh confirm inactive | luciferase ctr inactive
Clc1c(CSc2nc3ccccc3o2)nc2sccn12	none (no result: LGR2 antag)
O=C(C[C@H]1CC[C@@H]2[C@H](COC[C@H](O)CN2S(=O)(=O)c2ccc(F)cc2)O1)N[C@H]1CCN(Cc2ccccc2)C1	none (no result: SENP6 block, SENP8 block-1, SENP7 inh, SENP8 block-2, HSP90 refold inh)
CC(C)NC(=O)Nc1ccc2c(c1)C(=O)N([C@H](C)CO)C[C@@H](C)[C@H](CN(C)CC1CC1)OCCCC[C@@H](C)O2	none (no result: SENP6 block, SENP8 block-1, SENP7 inh, SENP8 block-2, HSP90 refold inh)
CCCc1ccc(OCc2ccc(C(=O)OC)o2)c(OC)c1	HSP90 refold inh 23.6 | HSP90 inh confirm 30.1 | luciferase ctr inactive
O=C1C(Nc2ccccc2)=C/C(=N/S(=O)(=O)c2cccs2)c2ccccc21	SENP8 block-2 83, HSP90 refold inh 37 (no result: SENP6 block, SENP8 block-1, LGR2 antag, SENP7 inh) | HSP90 inh confirm 94 | luciferase ctr inactive
O=C(CCc1ccccc1)NC(=S)Nc1cccc(C(=O)O)c1	HSP90 refold inh 33 | HSP90 inh confirm 41 | luciferase ctr 23
CC1=NNC(=O)/C1=C\c1cn(-c2ccccc2)nc1-c1ccc(F)cc1	none (no result: SENP6 block, SENP8 block-1, LGR2 antag, SENP7 inh)
Cc1c(C(=O)O)cccc1-n1c(C)cc(/C=N/NC(=O)c2cc3ccccc3o2)c1C	HSP90 refold inh 22 | HSP90 inh confirm inactive | luciferase ctr inactive
C/C(=N\Nc1ccccn1)c1ccc(OC(F)F)cc1	none
CCOc1ccc(OCc2cccc(C(=O)N/N=C/c3cccnc3)c2)cc1	LGR2 antag inconclusive, HSP90 refold inh 31 | HSP90 inh confirm 23 | luciferase ctr inactive
CN(C)CC(=O)N[C@@H]1CC[C@H](CCn2cc(C3CC3)nn2)O[C@H]1CO	none (no result: SENP6 block, SENP8 block-1, SENP7 inh, SENP8 block-2, HSP90 refold inh)
CC(C)N1CC(C(=O)Nc2ccc(S(=O)(=O)N3CCCCC3)cc2)CC1=O (stereo not drawn)	HSP90 refold inh 26.4 | HSP90 inh confirm inactive | luciferase ctr inactive
COC(=O)c1ccccc1NC1=C/C(=N\S(=O)(=O)c2ccc(C(=O)O)cc2)c2ccccc2C1=O	SENP6 block 73, SENP8 block-1 90, HSP90 refold inh 77 (no result: LGR2 antag) | HSP90 inh confirm 92 | luciferase ctr inactive
CCOc1ccc(N2C(=O)CC(NCCNc3ccc([N+](=O)[O-])cn3)C2=O)cc1 (stereo not drawn)	HSP90 refold inh 24 | HSP90 inh confirm inactive | luciferase ctr inactive
S=C(NCc1cccnc1)c1ccccc1	HSP90 refold inh 19 | HSP90 inh confirm inactive | luciferase ctr inactive
COc1ccc(N=Cc2c(O)c3ccccc3n2C(C)=O)cc1	none
Cc1nnc(N/N=C\c2ccc(-c3ccccc3[N+](=O)[O-])o2)n1N	HSP90 refold inh 38 (no result: SENP6 block, SENP8 block-1, SENP7 inh) | HSP90 inh confirm inactive | luciferase ctr inactive
CCC(CC)C1C(C#N)=C(N)Oc2n[nH]c(C)c21 (stereo not drawn)	none (no result: LGR2 antag)
Cc1c(C(=O)O)cccc1-c1ccc(/C=N/n2cnnc2)o1	HSP90 refold inh 18 | HSP90 inh confirm 20 | luciferase ctr inactive
Cc1nc(N)sc1-c1csc(NCc2ccccc2)n1	HSP90 refold inh 56 (no result: LGR2 antag) | HSP90 inh confirm inactive | luciferase ctr inactive
Nc1cc(-c2ccccc2)ccc1O	HSP90 refold inh 23.7! (no result: LGR2 antag) | HSP90 inh confirm 80.1 | luciferase ctr inactive
CO[C@H]1CN(C)C(=O)c2ccc(NC(=O)c3cnccn3)cc2OC[C@@H](C)NC[C@@H]1C	none (no result: SENP6 block, SENP8 block-1, SENP7 inh, SENP8 block-2, HSP90 refold inh)
Cc1c(NC(=S)NC(=O)c2sc3ccccc3c2Cl)cccc1C(=O)O	HSP90 refold inh 43 | HSP90 inh confirm 63 | luciferase ctr 11
O=C(C[C@@H]1CC[C@H](NC(=O)C2CC2)[C@@H](CO)O1)NCc1ccccc1Cl	none (no result: SENP6 block, SENP8 block-1, SENP7 inh, SENP8 block-2, HSP90 refold inh)
COC(=O)[C@H]1[C@H](CO)[C@H]2Cn3c(ccc(-c4ccccc4F)c3=O)[C@H]2N1C(=O)c1cnccn1	none (no result: SENP6 block, SENP8 block-1, SENP7 inh, SENP8 block-2, HSP90 refold inh)
O=C(CNC(=O)Cc1ccc(Cl)cc1)NCC(=O)N1CCCCC1	HSP90 refold inh 23 | HSP90 inh confirm inactive | luciferase ctr inactive
Cc1ccc(NCC(O)C(O)C(O)CO)c(N=Nc2ccccc2)c1C (stereo not drawn)	HSP90 refold inh 24 | HSP90 inh confirm inactive | luciferase ctr inactive
O=C(c1cc(-c2ccc(Cl)cc2Cl)on1)N1CCN(C(=O)c2ccco2)CC1	none (no result: LGR2 antag)
C[C@H](CO)N1C[C@H](C)[C@@H](CN(C)C(=O)c2ccncc2)OCCCC[C@H](C)Oc2ccc(NS(=O)(=O)c3cn(C)cn3)cc2C1=O	none (no result: SENP6 block, SENP8 block-1, SENP7 inh, SENP8 block-2, HSP90 refold inh)
Cc1ccnc(SC2CC(=O)N(c3ccc(C(C)C)cc3)C2=O)n1 (stereo not drawn)	HSP90 refold inh 32 | HSP90 inh confirm inactive | luciferase ctr inactive
COC(=O)CC1C(=O)NC(C)=C1C(=O)OC (stereo not drawn)	HSP90 refold inh 37 (no result: LGR2 antag, SENP8 block-2) | HSP90 inh confirm inactive | luciferase ctr inactive
Cc1noc(C)c1COC(=O)c1ccc2c(c1)OCO2	none (no result: LGR2 antag)
COc1ccccc1Nc1nc(-c2sc(NC(=O)c3ccc([N+](=O)[O-])cc3)nc2C)cs1	HSP90 refold inh 72 (no result: LGR2 antag, SENP8 block-2) | HSP90 inh confirm 23 | luciferase ctr inactive
COC/C=C/C1=CC2=CC(=O)C(C)(OC(=O)c3cnc4ccccc4n3)C(=O)C2=CN1c1ccc(OC)cc1 (stereo not drawn)	none (no result: HSP90 refold inh)
C[C@@H]1CN([C@H](C)CO)C(=O)c2c(c3ccccc3n2C)-c2ccccc2CO[C@H]1CN(C)S(=O)(=O)c1ccc(C(F)(F)F)cc1	none (no result: SENP6 block, SENP8 block-1, SENP7 inh, SENP8 block-2, HSP90 refold inh)
CCN1CCN(C(=O)Nc2cc(Cl)ccc2OC)CC1	none
O=C(N/N=C/c1cccc([N+](=O)[O-])c1)c1nc2ccccc2c(=O)[nH]1	none
CN1CCN(C2=C(NS(=O)(=O)c3cccs3)C(=O)c3ccccc3C2=O)CC1	none
C[C@H](CO)N1C[C@H](C)[C@@H](CN(C)Cc2ccccc2)Oc2c(NC(=O)Nc3ccccc3)cccc2C1=O	none (no result: SENP6 block, SENP8 block-1, SENP7 inh, SENP8 block-2, HSP90 refold inh)
CCNC(=O)Nc1ccc2c(c1)C(=O)N(C)[C@@H]1CC[C@H](CC(=O)NCc3ccc(F)cc3)O[C@H]1CO2	none (no result: SENP6 block, SENP8 block-1, SENP7 inh, SENP8 block-2, HSP90 refold inh)
COC(=O)c1ccc(COc2ccc(C(C)(C)C)cc2)o1	HSP90 refold inh 29.4 | HSP90 inh confirm 34.6 | luciferase ctr inactive
CN1C(=O)c2cc(NC(=O)C3CCCC3)ccc2OC[C@H]2O[C@@H](CC(=O)NCC(F)(F)F)CC[C@@H]21	none (no result: SENP6 block, SENP8 block-1, SENP7 inh, SENP8 block-2, HSP90 refold inh)
CO[C@H]1CN(C)C(=O)c2ccc(NC(=O)C3CCC3)cc2OC[C@H](C)N(C(=O)CN(C)C)C[C@H]1C	none (no result: SENP6 block, SENP8 block-1, SENP7 inh, SENP8 block-2, HSP90 refold inh)
CC1Oc2ccccc2C=C1/C=N/Nc1ccc(C(=O)O)cc1 (stereo not drawn)	SENP6 block 96, SENP8 block-1 96, SENP7 inh 89, HSP90 refold inh 34 | HSP90 inh confirm 41 | luciferase ctr 25
N#CC1=C(N)Oc2n[nH]c(-c3ccncc3)c2C1c1ccsc1 (stereo not drawn)	HSP90 refold inh 17.0 (no result: LGR2 antag) | HSP90 inh confirm inactive | luciferase ctr inactive
